# Laboratory results published in the supplement of paper PMC12282887.
# ± gives the standard deviation of the averaged measurements.
# How the values were obtained:
# Experiment in all cases: promoter activity interaction Z-score (Lux/OD deviation from empty-vector control); higher = stronger promoter induction by the compound
# [1] = system: E. coli BW25113 acrABp lux reporter
# How it was run: (§1)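 E. coli BW25113 luxCDABE reporter strains grew at 37°C in 40 µl LB Lennox in 384-well plates, with OD600 and luminescence read every 30 min for 12 h. After integration over 0–8 h for wild type or 1–9 h for deletion strains, wells under 10% of the median growth value were removed. Each score is the Z-transformed residual of growth-normalised luminescence fitted against a control.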
# [2] = system: E. coli BW25113 micFp lux reporter
# How it was run: as §1
# [3] = system: E. coli BW25113 ompFp lux reporter
# How it was run: as §1
# [4] = system: E. coli BW25113 robp lux reporter
# How it was run: as §1
# [5] = system: E. coli BW25113 soxSp lux reporter
# How it was run: as §1
# [6] = system: E. coli BW25113 tolCp lux reporter
# How it was run: as §1
# [7] = 0.034 µg/ml, genetic background: wild type
# [8] = 0.034 µg/ml, genetic background: ΔmarA
# [9] = 0.034 µg/ml, genetic background: Δrob
# [10] = 0.034 µg/ml, genetic background: ΔsoxS
# [11] = 0.067 µg/ml, genetic background: wild type
# [12] = 0.067 µg/ml, genetic background: ΔmarA
# [13] = 0.067 µg/ml, genetic background: Δrob
# [14] = 0.067 µg/ml, genetic background: ΔsoxS
# [15] = 0.13 µg/ml, genetic background: wild type
# [16] = 0.13 µg/ml, genetic background: ΔmarA
# [17] = 0.13 µg/ml, genetic background: Δrob
# [18] = 0.13 µg/ml, genetic background: ΔsoxS
# [19] = 0.27 µg/ml, genetic background: wild type
# [20] = 0.27 µg/ml, genetic background: ΔmarA
# [21] = 0.27 µg/ml, genetic background: Δrob
# [22] = 0.27 µg/ml, genetic background: ΔsoxS
# [23] = 1.7 µg/ml, genetic background: wild type
# [24] = 1.7 µg/ml, genetic background: ΔmarA
# [25] = 1.7 µg/ml, genetic background: Δrob
# [26] = 1.7 µg/ml, genetic background: ΔsoxS
# [27] = 3.5 µg/ml, genetic background: wild type
# [28] = 3.5 µg/ml, genetic background: ΔmarA
# [29] = 3.5 µg/ml, genetic background: Δrob
# [30] = 3.5 µg/ml, genetic background: ΔsoxS
# [31] = 6.9 µg/ml, genetic background: wild type
# [32] = 6.9 µg/ml, genetic background: ΔmarA
# [33] = 6.9 µg/ml, genetic background: Δrob
# [34] = 6.9 µg/ml, genetic background: ΔsoxS
# [35] = 13.9 µg/ml, genetic background: wild type
# [36] = 13.9 µg/ml, genetic background: ΔmarA
compound,measurement,setting,value
CCN1CCN(C(=O)N[C@@H](C(=O)N[C@@H]2C(=O)N3[C@@H]2SC(C)(C)[C@@H]3C(=O)O)c2ccccc2)C(=O)C1=O [Piperacillin],promoter activity interaction Z-score,[1]; [7],-0.232 ± 0.0098
same,promoter activity interaction Z-score,[1]; [8],-0.0362 ± 0.011
same,promoter activity interaction Z-score,[1]; [9],0.0917 ± 0.12
same,promoter activity interaction Z-score,[1]; [10],-0.171 ± 0.35
same,promoter activity interaction Z-score,[1]; [11],-0.00951 ± 0.16
same,promoter activity interaction Z-score,[1]; [12],-0.975 ± 0.12
same,promoter activity interaction Z-score,[1]; [13],-0.296 ± 0.13
same,promoter activity interaction Z-score,[1]; [14],0.0579 ± 0.55
same,promoter activity interaction Z-score,[1]; [15],-0.124 ± 0.2
same,promoter activity interaction Z-score,[1]; [16],0.866 ± 1.5
same,promoter activity interaction Z-score,[1]; [17],0.0632 ± 0.21
same,promoter activity interaction Z-score,[1]; [18],-0.295 ± 0.39
same,promoter activity interaction Z-score,[1]; [19],-0.155 ± 0.22
same,promoter activity interaction Z-score,[1]; [20],1.08 ± 0.93
same,promoter activity interaction Z-score,[1]; [21],0.045 ± 0.16
same,promoter activity interaction Z-score,[1]; [22],-0.703 ± 0.75
same,promoter activity interaction Z-score,[2]; [7],0.00552 ± 0.088
same,promoter activity interaction Z-score,[2]; [8],-0.146 ± 0.15
same,promoter activity interaction Z-score,[2]; [9],-0.0761 ± 0.045
same,promoter activity interaction Z-score,[2]; [10],-0.264 ± 0.15
same,promoter activity interaction Z-score,[2]; [11],0.13 ± 0.05
same,promoter activity interaction Z-score,[2]; [12],0.0167 ± 0.14
same,promoter activity interaction Z-score,[2]; [13],-0.0679 ± 0.059
same,promoter activity interaction Z-score,[2]; [14],-0.148 ± 0.27
same,promoter activity interaction Z-score,[2]; [15],-0.112 ± 0.27
same,promoter activity interaction Z-score,[2]; [16],-0.0842 ± 0.077
same,promoter activity interaction Z-score,[2]; [17],-0.0193 ± 0.093
same,promoter activity interaction Z-score,[2]; [18],-0.266 ± 0.18
same,promoter activity interaction Z-score,[2]; [19],-0.272 ± 0.16
same,promoter activity interaction Z-score,[2]; [20],-0.139 ± 0.059
same,promoter activity interaction Z-score,[2]; [21],-0.0211 ± 0.15
same,promoter activity interaction Z-score,[2]; [22],-0.639 ± 0.054
same,promoter activity interaction Z-score,[3]; [7],-0.0853 ± 0.096
same,promoter activity interaction Z-score,[3]; [8],0.15 ± 0.27
same,promoter activity interaction Z-score,[3]; [9],-0.247 ± 0.24
same,promoter activity interaction Z-score,[3]; [10],-0.152 ± 0.042
same,promoter activity interaction Z-score,[3]; [11],0.324 ± 0.3
same,promoter activity interaction Z-score,[3]; [12],-0.184 ± 0.32
same,promoter activity interaction Z-score,[3]; [13],0.0351 ± 0.21
same,promoter activity interaction Z-score,[3]; [14],0.0638 ± 0.27
same,promoter activity interaction Z-score,[3]; [15],0.0298 ± 0.29
same,promoter activity interaction Z-score,[3]; [16],0.086 ± 0.054
same,promoter activity interaction Z-score,[3]; [17],-0.035 ± 0.23
same,promoter activity interaction Z-score,[3]; [18],-0.0829 ± 0.38
same,promoter activity interaction Z-score,[3]; [19],0.489 ± 0.45
same,promoter activity interaction Z-score,[3]; [20],0.879 ± 0.27
same,promoter activity interaction Z-score,[3]; [21],1.38 ± 0.61
same,promoter activity interaction Z-score,[3]; [22],0.0824 ± 1.4
same,promoter activity interaction Z-score,[4]; [7],0.0506 ± 0.23
same,promoter activity interaction Z-score,[4]; [8],-0.0397 ± 0.005
same,promoter activity interaction Z-score,[4]; [9],0.283 ± 0.84
same,promoter activity interaction Z-score,[4]; [10],-0.0239 ± 0.021
same,promoter activity interaction Z-score,[4]; [11],0.564 ± 0.3
same,promoter activity interaction Z-score,[4]; [12],0.263 ± 0.19
same,promoter activity interaction Z-score,[4]; [13],0.443 ± 0.078
same,promoter activity interaction Z-score,[4]; [14],0.154 ± 0.23
same,promoter activity interaction Z-score,[4]; [15],0.0585 ± 0.068
same,promoter activity interaction Z-score,[4]; [16],0.404 ± 0.017
same,promoter activity interaction Z-score,[4]; [17],0.606 ± 0.011
same,promoter activity interaction Z-score,[4]; [18],0.00285 ± 0.0042
same,promoter activity interaction Z-score,[4]; [19],0.179 ± 0.51
same,promoter activity interaction Z-score,[4]; [20],0.636 ± 0.1
same,promoter activity interaction Z-score,[4]; [21],0.356 ± 0.1
same,promoter activity interaction Z-score,[4]; [22],-0.904 ± 1.2
same,promoter activity interaction Z-score,[5]; [7],-0.0446 ± 0.039
same,promoter activity interaction Z-score,[5]; [8],-0.141 ± 0.061
same,promoter activity interaction Z-score,[5]; [9],0.0401 ± 0.031
same,promoter activity interaction Z-score,[5]; [10],-0.0874 ± 0.14
same,promoter activity interaction Z-score,[5]; [11],0.017 ± 0.053
same,promoter activity interaction Z-score,[5]; [12],-0.00164 ± 0.038
same,promoter activity interaction Z-score,[5]; [13],0.126 ± 0.088
same,promoter activity interaction Z-score,[5]; [14],0.0907 ± 0.13
same,promoter activity interaction Z-score,[5]; [15],-0.0137 ± 0.014
same,promoter activity interaction Z-score,[5]; [16],-0.056 ± 0.022
same,promoter activity interaction Z-score,[5]; [17],-0.105 ± 0.013
same,promoter activity interaction Z-score,[5]; [18],-0.0509 ± 0.17
same,promoter activity interaction Z-score,[5]; [19],-0.122 ± 0.084
same,promoter activity interaction Z-score,[5]; [20],-0.184 ± 0.011
same,promoter activity interaction Z-score,[5]; [21],-0.0489 ± 0.12
same,promoter activity interaction Z-score,[5]; [22],-0.233 ± 0.7
same,promoter activity interaction Z-score,[6]; [7],0.0285 ± 0.87
same,promoter activity interaction Z-score,[6]; [8],-0.171 ± 0.024
same,promoter activity interaction Z-score,[6]; [9],-0.382 ± 0.53
same,promoter activity interaction Z-score,[6]; [10],0.0095 ± 1.5
same,promoter activity interaction Z-score,[6]; [11],0.334 ± 0.13
same,promoter activity interaction Z-score,[6]; [12],0.917 ± 0.67
same,promoter activity interaction Z-score,[6]; [13],0.279 ± 0.2
same,promoter activity interaction Z-score,[6]; [14],-0.332 ± 0.83
same,promoter activity interaction Z-score,[6]; [15],-0.441 ± 0.82
same,promoter activity interaction Z-score,[6]; [16],-0.635 ± 0.38
same,promoter activity interaction Z-score,[6]; [17],0.0967 ± 0.77
same,promoter activity interaction Z-score,[6]; [18],-0.574 ± 0.84
same,promoter activity interaction Z-score,[6]; [19],-0.552 ± 0.3
same,promoter activity interaction Z-score,[6]; [20],0.498 ± 0.032
same,promoter activity interaction Z-score,[6]; [21],0.489 ± 0.43
same,promoter activity interaction Z-score,[6]; [22],-0.895 ± 0.62
NC(=O)c1cc[n+](CC2=C(C(=O)[O-])N3C(=O)[C@@H](NC(=O)[C@@H](c4ccccc4)S(=O)(=O)O)[C@H]3SC2)cc1 [Cefsulodin],promoter activity interaction Z-score,[1]; [23],0.269 ± 0.15
same,promoter activity interaction Z-score,[1]; [24],0.601 ± 0.24
same,promoter activity interaction Z-score,[1]; [25],-0.158 ± 0.15
same,promoter activity interaction Z-score,[1]; [26],-0.315 ± 0.077
same,promoter activity interaction Z-score,[1]; [27],0.0267 ± 0.076
same,promoter activity interaction Z-score,[1]; [28],0.343 ± 0.28
same,promoter activity interaction Z-score,[1]; [29],0.17 ± 0.29
same,promoter activity interaction Z-score,[1]; [30],-0.28 ± 0.31
same,promoter activity interaction Z-score,[1]; [31],0.306 ± 0.13
same,promoter activity interaction Z-score,[1]; [32],-0.189 ± 0.29
same,promoter activity interaction Z-score,[1]; [33],-0.455 ± 0.052
same,promoter activity interaction Z-score,[1]; [34],-0.399 ± 0.055
same,promoter activity interaction Z-score,[1]; [35],0.379 ± 0.28
same,promoter activity interaction Z-score,[1]; [36],-0.532 ± 0.81
same,promoter activity interaction Z-score,"[1]; 13.9 µg/ml, genetic background: Δrob",0.198 ± 0.17
same,promoter activity interaction Z-score,"[1]; 13.9 µg/ml, genetic background: ΔsoxS",0.0814 ± 0.14
same,promoter activity interaction Z-score,[2]; [23],0.14 ± 0.014
same,promoter activity interaction Z-score,[2]; [24],-0.0463 ± 0.21
same,promoter activity interaction Z-score,[2]; [25],0.0953 ± 0.35
same,promoter activity interaction Z-score,[2]; [26],-0.338 ± 0.047
same,promoter activity interaction Z-score,[2]; [27],0.0738 ± 0.052
same,promoter activity interaction Z-score,[2]; [28],-0.0526 ± 0.14
same,promoter activity interaction Z-score,[2]; [29],-0.0549 ± 0.0043
same,promoter activity interaction Z-score,[2]; [30],-0.224 ± 0.027
same,promoter activity interaction Z-score,[2]; [31],0.373 ± 0.2
same,promoter activity interaction Z-score,[2]; [32],-0.161 ± 0.17
same,promoter activity interaction Z-score,[2]; [33],0.046 ± 0.26
same,promoter activity interaction Z-score,[2]; [34],-0.32 ± 0.14
same,promoter activity interaction Z-score,[2]; [35],0.27 ± 0.18
same,promoter activity interaction Z-score,[2]; [36],-0.237 ± 0.007
